# A selection: hits, their analogues and other compounds. The true share with any hit is near 2.9%.
# FBA Mtb inh: Mtb FBA enzyme inhibitors, primary screen, biochemical, fluorescence, strain H37Rv; Fructose-bisphosphate aldolase (Mycobacterium tuberculosis (strain ATCC 25618 / H37Rv)), …; purified M. tuberculosis FBA, fluorescence read-out; inhibition, % at 1 µM; actives 2.3% (n = 360,000); AID 588726, 2011;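 note: 0% = vehicle and 100% = reference inhibitor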
# Target sequence (P9WQA3 whole entry, looked up): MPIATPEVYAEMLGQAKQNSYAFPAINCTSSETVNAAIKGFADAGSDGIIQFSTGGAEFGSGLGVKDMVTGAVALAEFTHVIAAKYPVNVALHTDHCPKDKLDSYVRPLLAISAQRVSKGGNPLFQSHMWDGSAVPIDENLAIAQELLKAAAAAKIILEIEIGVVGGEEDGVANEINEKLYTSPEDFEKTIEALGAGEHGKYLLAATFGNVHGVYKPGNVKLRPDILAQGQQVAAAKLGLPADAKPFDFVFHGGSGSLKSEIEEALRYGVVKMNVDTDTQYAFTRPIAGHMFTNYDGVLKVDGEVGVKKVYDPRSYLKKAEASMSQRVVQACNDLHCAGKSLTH
# FadD28 binding: inhibitors of FadD28 bisubstrate probe binding, primary screen, biochemical, fluorescence polarization, single point; AID 588549, 2011; inhibition, % at 12.5 µM; actives 0.22% (n = 360,000); Mycobacterium tuberculosis FadD28 fatty-acid-AMP ligase; in the data active = inhibition above about 8.5%, passing the limit was not always enough
# Mtb BioA inh: M. tuberculosis BioA enzyme inhibitors, primary screen, biochemical, plate reader, single point, HTS | 7,8-diaminopelargonic acid synthase BioA (Mycobacterium tuberculosis) | purified M. tuberculosis BioA enzyme | inhibition, % at 9.99 µM | actives 0.096% (n = 360,000) | AID 602481, 2012; in the data active = inhibition above about 40%
# GDH-TPI counter-1: GDH-TPI coupling enzyme inhibitors, primary screen, artefact control for M. tuberculosis FBA inhibitor project, biochemical, absorbance, full deck. GDH-TPI coupled enzyme counterscreen, NADH absorbance. inhibition, % at 4.8 µM. actives 1.2% (n = 360,000); in the data active = inhibition above about 30%;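 note: 0% = DMSO wells and 100% = wells lacking the enzyme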
# Mtb hypoxia inh: PubChem AID 1159583; M. tuberculosis hypoxia-regulated fluorescent reporter, fluorescence; fluorescence inhibition, % (test concentration not listed); actives 0.1% (n = 300,000); in the data active = fluorescence inhibition mostly above about 23%, no sharp cut-off; inactive = mostly below about 17%
# Mtb FBA inh conf: M. tuberculosis aldolase blockers, biochemical, fluorescence, strain H37Rv, confirmation. actives 78% (n = 5,600). shares compounds with FBA Mtb inh. inhibition, % at 1 µM. purified M. tuberculosis FBA, fluorescence read-out;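 note: 0% = vehicle wells and 100% = reference inhibitor wells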
# GDH-TPI counter-2: GDH-TPI coupling enzyme inhibitors, artefact control for M. tuberculosis FBA inhibitor project, biochemical, fluorescence, high throughput; shares compounds with FBA Mtb inh; GDH-TPI coupled enzyme counterscreen; inhibition, % at 1 µM; actives 81% (n = 5,600); in the data active = inhibition above about 10%
# An asterisk follows results filed as active; ? = inconclusive; · = no result given; + = active, no number. Cut-off read from the data, not from the text of the source, unless noted: active = inhibition above about 27%; inactive = the rest.
SMILES,FBA Mtb inh,FadD28 binding,Mtb BioA inh,GDH-TPI counter-1,Mtb hypoxia inh,Mtb FBA inh conf,GDH-TPI counter-2
Cc1nc2ccc(-c3nc4ccccc4[nH]3)cc2[nH]1,34.4*,-9.9,·,-8.9,·,77.6*,60.8*
Cc1ccc(Oc2coc3cc(O)ccc3c2=O)cc1,40.1*,·,1.4,17.2,-5.3,52.8*,57.3*
CN(C)c1ccc(N=Cc2ccco2)cc1,-2.2,-1.3,-1.4,9.3,4.0,·,·
COCCNC(=O)C1(C)CCN(C(=O)c2ccc3c(c2)C(C)(C)CCC3(C)C)C1 (stereo not drawn),27.2*,-0.5,-0.1,-0.9,·,-3.7,-7.5
Cn1cc(Cl)c(C(=O)NNC(=S)NCc2ccco2)n1,0.2,-2.7,·,-5.7,-8.0,·,·
Oc1cccc(/C=N/NC(=S)Nc2cccnc2)c1O,-2.2,1.1,·,19.4,·,·,·
O=C(C=Cc1ccccc1)N1CCN(CC(O)COc2ccccc2)CC1 (stereo not drawn),·,·,·,·,10.3,·,·
COc1ccc(-c2ccc(C(=O)NCC3CC3)c3occc23)c(C)c1,57.0*,-15.5,0.1,-0.9,·,45.8*,32.9*
c1ccc(-n2cnc3ccccc32)nc1,-0.3,-0.7,-1.7,4.5,13.3,·,·
Cn1cccc1C=NNC(=O)c1ccccn1,·,·,·,·,10.4,·,·
CN1c2ccccc2C(O)=C(C(=S)Nc2ccc(Cl)cc2)S1(=O)=O,1.3,?,0.0,47.7*,1.2,·,·
COc1ccc(-c2cc3nc(-c4ccccc4)cc(N4CCCC(O)C4)n3n2)cc1 (stereo not drawn),79.0*,-2.6,·,-7.6,-13.6,9.6,-3.9
Cc1ccsc1C=NN1CCN(c2ccccc2)CC1,·,·,·,·,10.9,·,·
CCCCNc1c(-c2ccc(SC(C)CC)c(OC)c2)nc2ccc(C)cn12 (stereo not drawn),47.6*,-0.5,1.3,13.8,5.6,35.3*,26.6*
Cc1c(CCC(=O)N2CCC[C@H]2C(=O)O)c(=O)oc2c(C)c3oc4c(c3cc12)CCCC4,26.1,-5.9,1.0,27.4,·,·,·
CC(C)CCNC(=O)COc1ccc2c3c(c(=O)oc2c1)CCC3,11.0,2.2,·,20.2,1.5,·,·
C[C@@H]1CCCCO[C@H](CN(C)C(=O)Nc2ccc(F)cc2)[C@H](C)CN([C@@H](C)CO)C(=O)c2cc(NS(=O)(=O)c3cccs3)ccc2O1,·,·,-1.7,·,·,·,·
N#Cc1c(C(F)(F)F)cc(-c2ccccc2)nc1SCCN1CCOCC1,46.9*,-4.6,-1.7,1.4,8.0,-2.0,-5.0
COc1ccc(S(=O)(=O)Nc2ccc3c(c2)CC(=O)N([C@@H](C)CO)C[C@H](C)[C@@H](CN(C)Cc2ccc(Cl)c(Cl)c2)O3)cc1,·,·,0.7,·,·,·,·
N#Cc1nc(-c2ccc(F)cc2)oc1NCc1ccccc1,80.8*,0.6,-1.4,0.9,11.0,165.2*,120.4*
COc1cc(/C=N/NC(=O)c2ccc3c(c2)OCCO3)cc(Br)c1O,0.4,-1.5,1.5,35.6*,·,·,·
CN1c2ccc(-c3cccc(F)c3)cc2[C@H]2[C@H](CCN2C(=O)Cc2ccccc2)[C@@H]1CO,·,·,23.2,·,·,·,·
CC1(C(=O)NCC2CC2)Cc2c(-c3ccc4c(c3)OCO4)ccnc2O1 (stereo not drawn),88.5*,-2.5,0.9,11.1,·,76.1*,51.1*
O=C(NNC(=O)c1cc(Cl)ccc1O)c1ccc(NS(=O)(=O)c2cccs2)cc1,28.6*,6.0,-0.7,13.3,-0.9,+,+
C[C@H](CO)N1C[C@H](C)[C@@H](CN(C)C(=O)Nc2ccc(C(F)(F)F)cc2)OCCCC[C@H](C)Oc2ccc(NC(=O)Nc3ccc(C(F)(F)F)cc3)cc2C1=O,·,·,-3.6,·,·,·,·
O=C(NCCCN1CCCC1)c1ccc2c(c1)N(Cc1ccccc1)CCS2,96.3*,-4.8,-0.9,2.4,-5.4,152.6*,146.8*
CC(C)C=NNc1nc2c(c(=O)n(C)c(=O)n2C)n1C,·,·,·,·,1.7,·,·
